# Source: the supplement of paper PMC4466140
# How the values were obtained:
# Assay in all cases: SPOT peptide array binding signal intensity (averaged, normalized) (arbitrary units (background-subtracted, floor 0; scale differs between SH3 domains)); higher = stronger binding of the SH3 domain to the peptide
# CaNbp2 = target: CaNbp2
# Summary of the method: (§1)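 E. coli BL21(DE3) was used to express GST-fused SH3 domains from four yeast species, which were then purified on glutathione Sepharose. These were incubated at 10 μg/ml in TBS-based blocking buffer overnight at 4°C on cellulose membranes carrying synthetic 15-mer peptides, in which cysteines were replaced by serines. Binding signal is the replicate average of normalized, background-subtracted spot intensity, in arbitrary units that differ between domains.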
# CaRvs167 = target: CaRvs167
# Summary of the method: as §1
# CaRvs167-3 = target: CaRvs167-3
# Summary of the method: as §1
# CaSho1 = target: CaSho1
# Summary of the method: as §1
# CaSla1-D1-D2 = target: CaSla1-D1-D2
# Summary of the method: as §1
# CaSla1-D3 = target: CaSla1-D3
# Summary of the method: as §1
# ScAbp1 = target: ScAbp1
# Summary of the method: as §1
# ScBbc1 = target: ScBbc1
# Summary of the method: as §1
# ScBem1-D1 = target: ScBem1-D1
# Summary of the method: as §1
# ScBzz1-D1 = target: ScBzz1-D1
# Summary of the method: as §1
# ScBzz1-D2 = target: ScBzz1-D2
# Summary of the method: as §1
# ScCyk3 = target: ScCyk3
# Summary of the method: as §1
# ScFus1 = target: ScFus1
# Summary of the method: as §1
# ScHof1 = target: ScHof1
# Summary of the method: as §1
# ScHse1 = target: ScHse1
# Summary of the method: as §1
# ScLsb1 = target: ScLsb1
# Summary of the method: as §1
# ScLsb2 = target: ScLsb2
# Summary of the method: as §1
# ScLsb3 = target: ScLsb3
# Summary of the method: as §1
# ScLsb4 = target: ScLsb4
# Summary of the method: as §1
# ScMyo3 = target: ScMyo3
# Summary of the method: as §1
# ScMyo5 = target: ScMyo5
# Summary of the method: as §1
# ScNbp2 = target: ScNbp2
# Summary of the method: as §1
# ScPex13 = target: ScPex13
# Summary of the method: as §1
# ScRvs167 = target: ScRvs167
# Summary of the method: as §1
# ScSho1 = target: ScSho1
# Summary of the method: as §1
# ScSla1-D1-D2 = target: ScSla1-D1-D2
# Summary of the method: as §1
# ScSla1-D3 = target: ScSla1-D3
# Summary of the method: as §1
# SpAbp1-D1 = target: SpAbp1-D1
# Summary of the method: as §1
# SpBbc1 = target: SpBbc1
# Summary of the method: as §1
# SpBzz1-D1 = target: SpBzz1-D1
# Summary of the method: as §1
# SpBzz1-D2 = target: SpBzz1-D2
# Summary of the method: as §1
# SpCyk3 = target: SpCyk3
# Summary of the method: as §1
# SpHof1 = target: SpHof1
# Summary of the method: as §1
# SpHof1-2 = target: SpHof1-2
# Summary of the method: as §1
# SpHof1-3 = target: SpHof1-3
# Summary of the method: as §1
# SpHse1 = target: SpHse1
# Summary of the method: as §1
# SpLsb1 = target: SpLsb1
# Summary of the method: as §1
# SpLsb4 = target: SpLsb4
# Summary of the method: as §1
# SpMyo1 = target: SpMyo1
# Summary of the method: as §1
# SpNbp2 = target: SpNbp2
# Summary of the method: as §1
# SpPex13 = target: SpPex13
# Summary of the method: as §1
# SpRvs167 = target: SpRvs167
# Summary of the method: as §1
# SpSla1-D1-D2 = target: SpSla1-D1-D2
# Summary of the method: as §1
# SpSla1-D3 = target: SpSla1-D3
# Summary of the method: as §1
# AgAbp1 = target: AgAbp1
# Summary of the method: as §1
# AgBbc1 = target: AgBbc1
# Summary of the method: as §1
# AgBem1-D1 = target: AgBem1-D1
# Summary of the method: as §1
# AgBzz1-D1 = target: AgBzz1-D1
# Summary of the method: as §1
# AgBzz1-D2 = target: AgBzz1-D2
# Summary of the method: as §1
# AgCyk3 = target: AgCyk3
# Summary of the method: as §1
# AgFus1 = target: AgFus1
# Summary of the method: as §1
# AgHof1 = target: AgHof1
# Summary of the method: as §1
# AgHse1 = target: AgHse1
# Summary of the method: as §1
# AgLsb1 = target: AgLsb1
# Summary of the method: as §1
# AgLsb4 = target: AgLsb4
# Summary of the method: as §1
# AgMyo5 = target: AgMyo5
# Summary of the method: as §1
# AgNbp2 = target: AgNbp2
# Summary of the method: as §1
# AgRvs167 = target: AgRvs167
# Summary of the method: as §1
# AgSho1 = target: AgSho1
# Summary of the method: as §1
# AgSla1-D1-D2 = target: AgSla1-D1-D2
# Summary of the method: as §1
# AgSla1-D3 = target: AgSla1-D3
# Summary of the method: as §1
# CaAbp1-D1 = target: CaAbp1-D1
# Summary of the method: as §1
# CaAbp1-D2 = target: CaAbp1-D2
# Summary of the method: as §1
# CaBbc1 = target: CaBbc1
# Summary of the method: as §1
# CaBem1-D1 = target: CaBem1-D1
# Summary of the method: as §1
# CaBzz1-D1 = target: CaBzz1-D1
# Summary of the method: as §1
# CaBzz1-D2 = target: CaBzz1-D2
# Summary of the method: as §1
# CaCyk3 = target: CaCyk3
# Summary of the method: as §1
# CaFus1 = target: CaFus1
# Summary of the method: as §1
# CaHof1 = target: CaHof1
# Summary of the method: as §1
# CaHse1 = target: CaHse1
# Summary of the method: as §1
# CaLsb1 = target: CaLsb1
# Summary of the method: as §1
# CaLsb4 = target: CaLsb4
# Summary of the method: as §1
# CaMyo5 = target: CaMyo5
# Summary of the method: as §1
binder,measurement,setting,value
TSFKGRPKPPKTLKH,SPOT peptide array binding signal intensity,CaNbp2,12
same,SPOT peptide array binding signal intensity,CaRvs167,0.833
same,SPOT peptide array binding signal intensity,CaRvs167-3,1.5
same,SPOT peptide array binding signal intensity,CaSho1,0.5
same,SPOT peptide array binding signal intensity,CaSla1-D1-D2,196
same,SPOT peptide array binding signal intensity,CaSla1-D3,≤ 0
same,SPOT peptide array binding signal intensity,ScAbp1,556
same,SPOT peptide array binding signal intensity,ScBbc1,≤ 0
same,SPOT peptide array binding signal intensity,ScBem1-D1,6.5
same,SPOT peptide array binding signal intensity,ScBzz1-D1,26
same,SPOT peptide array binding signal intensity,ScBzz1-D2,18
same,SPOT peptide array binding signal intensity,ScCyk3,≤ 0
same,SPOT peptide array binding signal intensity,ScFus1,≤ 0
same,SPOT peptide array binding signal intensity,ScHof1,8.5
same,SPOT peptide array binding signal intensity,ScHse1,542
same,SPOT peptide array binding signal intensity,ScLsb1,4.75
same,SPOT peptide array binding signal intensity,ScLsb2,≤ 0
same,SPOT peptide array binding signal intensity,ScLsb3,≤ 0
same,SPOT peptide array binding signal intensity,ScLsb4,≤ 0
same,SPOT peptide array binding signal intensity,ScMyo3,3
same,SPOT peptide array binding signal intensity,ScMyo5,≤ 0
same,SPOT peptide array binding signal intensity,ScNbp2,7
same,SPOT peptide array binding signal intensity,ScPex13,1.5
same,SPOT peptide array binding signal intensity,ScRvs167,≤ 0
same,SPOT peptide array binding signal intensity,ScSho1,71
same,SPOT peptide array binding signal intensity,ScSla1-D1-D2,63.5
same,SPOT peptide array binding signal intensity,ScSla1-D3,7
same,SPOT peptide array binding signal intensity,SpAbp1-D1,174
same,SPOT peptide array binding signal intensity,SpBbc1,0.5
same,SPOT peptide array binding signal intensity,SpBzz1-D1,207
same,SPOT peptide array binding signal intensity,SpBzz1-D2,≤ 0
same,SPOT peptide array binding signal intensity,SpCyk3,≤ 0
same,SPOT peptide array binding signal intensity,SpHof1,27
same,SPOT peptide array binding signal intensity,SpHof1-2,≤ 0
same,SPOT peptide array binding signal intensity,SpHof1-3,183
same,SPOT peptide array binding signal intensity,SpHse1,79
same,SPOT peptide array binding signal intensity,SpLsb1,2.5
same,SPOT peptide array binding signal intensity,SpLsb4,12.5
same,SPOT peptide array binding signal intensity,SpMyo1,≤ 0
same,SPOT peptide array binding signal intensity,SpNbp2,22
same,SPOT peptide array binding signal intensity,SpPex13,≤ 0
same,SPOT peptide array binding signal intensity,SpRvs167,2
same,SPOT peptide array binding signal intensity,SpSla1-D1-D2,3
same,SPOT peptide array binding signal intensity,SpSla1-D3,2
SNRRPVPRRPSQPLN,SPOT peptide array binding signal intensity,AgAbp1,587
same,SPOT peptide array binding signal intensity,AgBbc1,790
same,SPOT peptide array binding signal intensity,AgBem1-D1,12
same,SPOT peptide array binding signal intensity,AgBzz1-D1,157
same,SPOT peptide array binding signal intensity,AgBzz1-D2,61.8
same,SPOT peptide array binding signal intensity,AgCyk3,7.5
same,SPOT peptide array binding signal intensity,AgFus1,27
same,SPOT peptide array binding signal intensity,AgHof1,9
same,SPOT peptide array binding signal intensity,AgHse1,18.2
same,SPOT peptide array binding signal intensity,AgLsb1,23.5
same,SPOT peptide array binding signal intensity,AgLsb4,3680
same,SPOT peptide array binding signal intensity,AgMyo5,0.25
same,SPOT peptide array binding signal intensity,AgNbp2,1230
same,SPOT peptide array binding signal intensity,AgRvs167,64.1
same,SPOT peptide array binding signal intensity,AgSho1,5.75
same,SPOT peptide array binding signal intensity,AgSla1-D1-D2,≤ 0
same,SPOT peptide array binding signal intensity,AgSla1-D3,3
same,SPOT peptide array binding signal intensity,CaAbp1-D1,328
same,SPOT peptide array binding signal intensity,CaAbp1-D2,574
same,SPOT peptide array binding signal intensity,CaBbc1,1250
same,SPOT peptide array binding signal intensity,CaBem1-D1,135
same,SPOT peptide array binding signal intensity,CaBzz1-D1,380
same,SPOT peptide array binding signal intensity,CaBzz1-D2,153
same,SPOT peptide array binding signal intensity,CaCyk3,464
same,SPOT peptide array binding signal intensity,CaFus1,111
same,SPOT peptide array binding signal intensity,CaHof1,≤ 0
same,SPOT peptide array binding signal intensity,CaHse1,20.5
same,SPOT peptide array binding signal intensity,CaLsb1,2
same,SPOT peptide array binding signal intensity,CaLsb4,4120
same,SPOT peptide array binding signal intensity,CaMyo5,2.75
same,SPOT peptide array binding signal intensity,CaNbp2,1960
same,SPOT peptide array binding signal intensity,CaRvs167,303
same,SPOT peptide array binding signal intensity,CaRvs167-3,3.5
same,SPOT peptide array binding signal intensity,CaSho1,≤ 0
same,SPOT peptide array binding signal intensity,CaSla1-D1-D2,1570
same,SPOT peptide array binding signal intensity,CaSla1-D3,14.2
same,SPOT peptide array binding signal intensity,ScAbp1,306
same,SPOT peptide array binding signal intensity,ScBbc1,478
same,SPOT peptide array binding signal intensity,ScBem1-D1,22
same,SPOT peptide array binding signal intensity,ScBzz1-D1,11.5
same,SPOT peptide array binding signal intensity,ScBzz1-D2,36.5
same,SPOT peptide array binding signal intensity,ScCyk3,17
same,SPOT peptide array binding signal intensity,ScFus1,56.8
same,SPOT peptide array binding signal intensity,ScHof1,≤ 0
same,SPOT peptide array binding signal intensity,ScHse1,639
same,SPOT peptide array binding signal intensity,ScLsb1,425
same,SPOT peptide array binding signal intensity,ScLsb2,8.5
same,SPOT peptide array binding signal intensity,ScLsb3,6520
same,SPOT peptide array binding signal intensity,ScLsb4,1140
same,SPOT peptide array binding signal intensity,ScMyo3,4.75
same,SPOT peptide array binding signal intensity,ScMyo5,2.75
same,SPOT peptide array binding signal intensity,ScNbp2,2500
same,SPOT peptide array binding signal intensity,ScPex13,377
same,SPOT peptide array binding signal intensity,ScRvs167,2630
same,SPOT peptide array binding signal intensity,ScSho1,83
same,SPOT peptide array binding signal intensity,ScSla1-D1-D2,2640
same,SPOT peptide array binding signal intensity,ScSla1-D3,66.1
same,SPOT peptide array binding signal intensity,SpAbp1-D1,352
same,SPOT peptide array binding signal intensity,SpBbc1,472
same,SPOT peptide array binding signal intensity,SpBzz1-D1,500
same,SPOT peptide array binding signal intensity,SpBzz1-D2,0.75
same,SPOT peptide array binding signal intensity,SpCyk3,6
same,SPOT peptide array binding signal intensity,SpHof1,245
same,SPOT peptide array binding signal intensity,SpHof1-2,204
same,SPOT peptide array binding signal intensity,SpHof1-3,302
same,SPOT peptide array binding signal intensity,SpHse1,91.5
same,SPOT peptide array binding signal intensity,SpLsb1,96
same,SPOT peptide array binding signal intensity,SpLsb4,2870
same,SPOT peptide array binding signal intensity,SpMyo1,73.1
same,SPOT peptide array binding signal intensity,SpNbp2,21.5
same,SPOT peptide array binding signal intensity,SpPex13,4
same,SPOT peptide array binding signal intensity,SpRvs167,1830
same,SPOT peptide array binding signal intensity,SpSla1-D1-D2,21
same,SPOT peptide array binding signal intensity,SpSla1-D3,0.5
